The nature of test [1]: Nuclear factor erythroid 2-related factor 2/antioxidant responsive element (Nrf2/ARE) small molecule agonists: qHTS cell viability counter screen in human keratinocytes (AID 1919968; active means well fitted curve in the direction sought with a large enough effect in the repeat runs; an effect the other way counts as inactive or inconclusive; further: nearly all actives have a fitted effect of over 55% in size; further: potency means the concentration at half of the fitted maximal effect). Put shortly: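 KeratinoSens HaCaT cells, 1,500/well, preincubated 5 h, then exposed to compounds in DMSO for 23 h at 37 C/5% CO2. Viability read as CellTiter-Fluor fluorescence after 1 h, in the same wells as the ARE-luciferase read.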
(In general: In qHTS, concentration-response curves come from the screen itself.)

Test [2] is described as follows: Nuclear factor erythroid 2-related factor 2/antioxidant responsive element (Nrf2/ARE) small molecule agonists: luciferase reporter gene qHTS assay in human keratinocytes (AID 1919969). Further: nearly all actives have a fitted effect of over 35% in size. For orientation: Reporter assays use an easily measured gene product as a stand-in for the process of interest.
Test [3] deals with KiSS-1 receptor (Homo sapiens) (UniProt Q969F8). Description: Human kisspeptin (KISS1R) small molecule agonists, calcium flux assay in KISS1R-HEK293 cells (AID 1920064; active means well fitted curve in the direction sought with a large enough effect in the repeat runs; an effect the other way counts as inactive or inconclusive). Put shortly: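 HEK293 cells stably expressing human KISS1R were loaded with calcium dye for 1 h at 37 C, then given compound; fluorescence (Ex/Em 480/540) was read kinetically for 3 min. Fifteen concentrations, triplicate.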
Chain of KiSS-1 receptor (Homo sapiens) (Q969F8 whole entry, looked up): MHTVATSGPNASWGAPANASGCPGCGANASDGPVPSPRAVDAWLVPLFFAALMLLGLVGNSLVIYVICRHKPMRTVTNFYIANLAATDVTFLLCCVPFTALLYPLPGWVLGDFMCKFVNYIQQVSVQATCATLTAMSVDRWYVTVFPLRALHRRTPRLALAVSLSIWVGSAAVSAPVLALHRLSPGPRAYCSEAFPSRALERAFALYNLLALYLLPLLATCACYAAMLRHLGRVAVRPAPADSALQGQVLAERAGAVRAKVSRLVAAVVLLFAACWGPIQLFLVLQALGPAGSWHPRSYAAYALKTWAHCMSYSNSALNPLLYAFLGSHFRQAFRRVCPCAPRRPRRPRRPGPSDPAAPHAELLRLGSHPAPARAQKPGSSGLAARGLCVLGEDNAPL
On the technique in general: Calcium assays in cells follow changes in intracellular calcium, usually with a dye or a luminescent sensor.

A short description of test [4]: p53 small molecule agonists, cell-based qHTS assay with human liver microsomes: qHTS cell viability counter screen (AID 1963579). Further: nearly all actives have a fitted effect of over 45% in size. Further: potency means the concentration at half of the fitted maximal effect. Put shortly: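 p53RE-bla cells (4,000/well) were pre-incubated 5 h at 37 C, then given compounds in DMSO plus human liver microsomes (0.5 mg/mL final) and NADPH (0.5 mg/mL final) for 16 h at 37 C. Viability was read by CellTiter-Glo luminescence.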

A short description of test [5]: p53 small molecule agonists, cell-based qHTS assay with rat liver microsomes: qHTS cell viability counter screen (AID 1963580). Further: nearly all actives have a fitted effect of over 45% in size. The gist of the method: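 Intracellular ATP, by CellTiter-Glo luminescence, defines viability. HCT-116 p53RE-bla cells, 4,000 per well, were compound-treated in the presence of rat liver microsomes and NADPH for 16 h at 37 C.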
Test [6] is described as follows: p53 small molecule agonists, cell-based qHTS assay: qHTS cell viability counter screen (AID 1963581). Further: nearly all actives have a fitted effect of over 45% in size. Further: potency means the concentration at half of the fitted maximal effect. The gist of the method: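 p53RE-bla HCT-116 cells, compounds added 5 h after plating and incubated 16 h at 37 C. Cytotoxicity measured in the same wells as intracellular ATP by CellTiter-Glo luminescence after 30 min at room temperature.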
Test [7] is described as follows: cAMP Responsive Elements (CRE) small molecule agonists, cell-based qHTS assay (AID 1963590). Put shortly: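 CRE-bla HEK 293T cells, 2,000/well in DMEM with 10% dialyzed FBS and 25 mM HEPES, pre-incubated 18 h at 37 C, then exposed to compound 3 h at 37 C. Beta-lactamase reporter read with LiveBLAzer B/G FRET substrate after 2 h at room temperature.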
A short description of test [8]: cAMP Responsive Elements (CRE) small molecule antagonists, cell-based qHTS assay (AID 1963591; active means well fitted inhibition curve with a large enough effect in the signal ratio in the repeat runs, not every such curve was filed as active; the % refers to the signal ratio). The gist of the method:
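CRE-bla HEK293T cells plated 18 h, then given compound plus NKH477 at 0.25 uM final for 3 h at 37C. Beta-lactamase reporter read with LiveBLAzer B/G FRET substrate after 2 h at room temperature.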

In test [9] the target is Beta-2 adrenergic receptor (Homo sapiens) (UniProt P07550). Description: Adrenergic beta2 receptor (ADRB2) small molecule antagonists, cell-based qHTS assay (AID 1963592). Further: series mostly up to about 92 µM; nearly all actives have a fitted effect of over 50% in size. The gist of the method: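 Cells (CHO, stable ADRB2 overexpression) incubated 18-20hr at 37C; compounds added from DMSO; agonist mix (1nM isoproterenol, 100uM IBMX, 25uM Ro-20-1724) added; 0.5hr RT; d2-cAMP and anti-cAMP-cryptate added; 1hr RT; 665/615 nm read.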
Chain of Beta-2 adrenergic receptor (Homo sapiens) (P07550 whole entry, looked up): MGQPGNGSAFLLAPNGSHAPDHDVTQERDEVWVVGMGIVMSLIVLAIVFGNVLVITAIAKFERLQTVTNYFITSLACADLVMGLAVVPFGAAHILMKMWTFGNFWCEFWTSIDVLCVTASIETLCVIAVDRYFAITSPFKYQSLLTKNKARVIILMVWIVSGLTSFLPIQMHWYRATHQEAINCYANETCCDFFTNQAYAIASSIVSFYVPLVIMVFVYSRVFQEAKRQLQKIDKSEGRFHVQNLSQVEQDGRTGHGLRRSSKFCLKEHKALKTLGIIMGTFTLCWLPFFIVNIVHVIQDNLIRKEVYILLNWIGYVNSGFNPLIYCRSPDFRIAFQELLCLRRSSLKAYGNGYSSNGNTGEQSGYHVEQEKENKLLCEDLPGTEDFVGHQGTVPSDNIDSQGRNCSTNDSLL

Test [10] addresses D(2) dopamine receptor (Homo sapiens) (UniProt P14416). Description: Dopamine D2 receptor (DRD2) small molecule agonists, cell-based qHTS assay (AID 1963594). Further: nearly all actives have a fitted effect of over 35% in size. Put shortly:
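cAMP accumulation in DRD2-HEK293 cells measured by HTRF after 1 h detection; compounds added 10 min before NKH477 (200nM […]) forskolin-analogue stimulation, 30 min at room temperature, with Ro20-1724 present at 0.1 mM final.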

Test [11] has the same target. Description: Dopamine D2 receptor (DRD2) small molecule antagonists, cell-based qHTS assay (AID 1963595; active means well fitted inhibition curve with a large enough effect in the signal ratio in the repeat runs, with a control signal flat; the % refers to the signal ratio). The gist of the method: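 Antagonist mode in DRD2-HEK293 cells: after compound addition with 0.1 mM Ro20-1724, cells received quinpirole (12 nM) and NKH477 (200 nM) for 30 min at room temperature; HTRF cAMP read after 1 h detection.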
Test [12] is described as follows: G protein-coupled receptor (GPCR) small molecule agonists, calcium flux assay: HEK293 wild type cell line counter screen (AID 1920065). Put shortly:
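Wild-type HEK293 cells plated 18 h, loaded with calcium dye 1 h at 37 C, then compounds added in agonist mode (ATP as positive control). Kinetic fluorescence Ex/Em 480/540 recorded 3 min at 1 sec intervals; 15 concentrations, triplicate.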

Test [13] has as its target Muscarinic acetylcholine receptor M1 (Homo sapiens) (UniProt P11229). Description: Cholinergic receptor muscarinic 1 (CHRM1) small molecule antagonists, cell-based qHTS assay (AID 1963588). Further: nearly all actives have a fitted effect of over 40% in size. Further: potency means the concentration at half of the fitted maximal effect. The gist of the method: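 CHRM1-CHO calcium-flux assay, antagonist mode. Cells were seeded 18 h, dye-loaded 1 h at 37 C and given compound for 5 min at RT, then acetylcholine was added at 50nM. FDSS fluorescence was read 3 min; 15 concentrations, three runs.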

Test [14] is described as follows: p53 small molecule agonists, cell-based qHTS assay with human liver microsomes (AID 1963577). The gist of the method:
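p53RE-bla reporter cells were pre-incubated 5 h at 37 C, then treated with compounds plus human liver microsomes (0.5 mg/mL final) and NADPH (0.5 mg/mL final) for 16 h at 37 C. Beta-lactamase activity was read by LiveBLAzer fluorescence after 2 h at room temperature.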

Test [15] in a line: p53 small molecule agonists, cell-based qHTS assay with rat liver microsomes (AID 1963578). The gist of the method: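 p53RE-bla cells were exposed to compounds together with rat liver microsomes (0.5 mg/mL final) and NADPH (0.5 mg/mL final) for 16 h at 37 C, then read by LiveBLAzer beta-lactamase fluorescence after 2 h at room temperature.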
Test [16] is described as follows: p53 small molecule agonists, cell-based qHTS assay (AID 1963582; active means well fitted activation curve with a large enough effect in the signal ratio in the repeat runs, not every such curve was filed as active; the % refers to the signal ratio). The gist of the method: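 p53RE-bla reporter cells, compounds added in DMSO after 5 h plating, incubated 16 h at 37 C. Beta-lactamase read via 2 h room-temperature LiveBLAzer B/G FRET substrate, fluorescence intensity.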
The target of test [17] is 5-hydroxytryptamine receptor 2A (Homo sapiens) (UniProt P28223). Description: 5-hydroxytryptamine receptor 2A (HTR2A) small molecule antagonists, cell-based qHTS assay (AID 1963586). Further: nearly all actives have a fitted effect of over 45% in size. Put shortly: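 Antagonist-mode intracellular calcium assay: DOI (4 nM) added after 5 min compound pre-incubation at room temperature to dye-loaded HTR2A-CHO cells. Fluorescence followed for 3 min, sampled every second.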
Chain of 5-hydroxytryptamine receptor 2A (Homo sapiens) (P28223 whole entry, looked up): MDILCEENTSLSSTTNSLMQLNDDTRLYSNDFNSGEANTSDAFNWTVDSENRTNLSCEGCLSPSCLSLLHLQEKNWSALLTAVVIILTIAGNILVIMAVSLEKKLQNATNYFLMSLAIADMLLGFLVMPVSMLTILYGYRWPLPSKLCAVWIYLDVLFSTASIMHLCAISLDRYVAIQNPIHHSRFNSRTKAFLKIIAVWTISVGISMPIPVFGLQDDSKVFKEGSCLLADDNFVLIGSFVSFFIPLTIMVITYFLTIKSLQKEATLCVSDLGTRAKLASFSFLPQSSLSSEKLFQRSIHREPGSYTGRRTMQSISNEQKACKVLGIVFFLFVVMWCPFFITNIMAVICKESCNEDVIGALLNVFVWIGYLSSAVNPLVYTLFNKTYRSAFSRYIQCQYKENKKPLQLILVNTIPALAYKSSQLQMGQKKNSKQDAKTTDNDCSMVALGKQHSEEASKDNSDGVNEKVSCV

Test [18] addresses Muscarinic acetylcholine receptor M1 (Homo sapiens) (UniProt P11229). Description: Cholinergic receptor muscarinic 1 (CHRM1) small molecule agonists, cell-based qHTS assay (AID 1963589). Further: nearly all actives have a fitted effect of over 35% in size. The gist of the method: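 CHO cells stably expressing human CHRM1 were loaded with calcium dye for 1 h at 37 C, then compound was added in agonist mode. Intracellular calcium fluorescence was followed kinetically at 1 s intervals. Fifteen concentrations were tested in three independent runs.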

Test [19] concerns the target 5-hydroxytryptamine receptor 2A (Homo sapiens) (UniProt P28223). Description: 5-hydroxytryptamine receptor 2A (HTR2A) small molecule agonists, cell-based qHTS assay (AID 1963587). Further: nearly all actives have a fitted effect of over 30% in size. The gist of the method: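 Kinetic calcium-flux fluorescence (2 min, 1 sec intervals) after compound addition in agonist mode. HTR2A-CHO cells were cultured 18 h, then dye-loaded 1 h at 37 C.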

Test [20] addresses Beta-2 adrenergic receptor (Homo sapiens) (UniProt P07550). The test can be described thus: Adrenergic beta2 receptor (ADRB2) small molecule agonists, cell-based qHTS assay (AID 1963593).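 Further: CHO cells stably overexpressing human ADRB2.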 The gist of the method: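 CHO cells stably over-expressing ADRB2 were plated overnight at 37C, then dosed with compounds plus a stimulation mix containing 100uM IBMX and 25uM Ro-20-1724 for 0.5hr at room temperature. cAMP was measured by HTRF competition, 1hr.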

Molecules are shown by their SMILES. Records with an inconclusive call do not appear. Calls of active or inactive are those of the source. Unless noted, the call rests on the fitted dose curve.

Chain of Muscarinic acetylcholine receptor M1 (Homo sapiens) (P11229 whole entry, looked up): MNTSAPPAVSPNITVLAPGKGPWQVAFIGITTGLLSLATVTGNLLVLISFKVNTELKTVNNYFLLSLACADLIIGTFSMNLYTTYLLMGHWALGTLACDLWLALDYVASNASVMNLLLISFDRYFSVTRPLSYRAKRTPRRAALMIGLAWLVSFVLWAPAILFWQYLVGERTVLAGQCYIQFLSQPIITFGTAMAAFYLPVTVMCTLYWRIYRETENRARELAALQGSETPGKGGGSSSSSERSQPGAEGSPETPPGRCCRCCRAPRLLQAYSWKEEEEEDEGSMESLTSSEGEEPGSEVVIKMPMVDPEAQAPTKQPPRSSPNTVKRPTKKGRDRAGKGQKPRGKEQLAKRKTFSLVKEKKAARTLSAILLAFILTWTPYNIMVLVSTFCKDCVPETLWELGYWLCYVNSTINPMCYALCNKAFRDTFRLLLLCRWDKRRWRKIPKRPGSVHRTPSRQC
Chain of D(2) dopamine receptor (Homo sapiens) (P14416 whole entry, looked up): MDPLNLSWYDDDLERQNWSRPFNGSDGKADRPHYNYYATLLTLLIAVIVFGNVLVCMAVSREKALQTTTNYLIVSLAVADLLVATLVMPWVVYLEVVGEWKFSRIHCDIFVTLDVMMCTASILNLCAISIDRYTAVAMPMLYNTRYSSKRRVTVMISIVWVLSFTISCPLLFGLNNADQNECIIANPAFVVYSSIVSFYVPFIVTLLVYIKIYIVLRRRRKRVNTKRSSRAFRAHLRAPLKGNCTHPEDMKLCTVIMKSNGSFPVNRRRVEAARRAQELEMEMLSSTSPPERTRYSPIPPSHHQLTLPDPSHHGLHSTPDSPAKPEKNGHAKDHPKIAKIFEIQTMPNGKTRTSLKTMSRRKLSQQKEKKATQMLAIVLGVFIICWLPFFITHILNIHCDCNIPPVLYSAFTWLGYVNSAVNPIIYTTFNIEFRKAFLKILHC

On to `CC(=O)OCC(=O)[C@@]1(O)CC[C@H]2[C@@H]3CCC4=CC(=O)CC[C@]4(C)[C@H]3C(=O)C[C@@]21C`, for which the Potency entry in [1], in [2], in test [3], in test [4], in [5] and in test [6] was “inactive” throughout. In addition, the Potency entry in [7], in test [8], in [9], in test [10] and in [11] was “inactive” throughout.

In the case of `CC/C(=C(/c1ccc(O)cc1)c1ccc(OCCN(C)C)cc1)c1ccccc1`, the Potency in test [1] is 18 µM (active); in test [4], 26.9 µM (active); in test [13], 13.9 µM (active). Besides, the Potency entry in [2], in [3], in test [12] and in test [10] was “inactive” each time.

`CC(C)(C)CC(C)(C)c1ccc(OCCO)cc1`: the Potency result in test [1], in test [2], in [12], in test [14], in test [15] and in test [5] was “inactive” in each case. In addition, the Potency entry in test [6], in test [16], in [17], in test [18], in test [9] and in test [11] was “inactive” in each case.

In the case of `CN1C(C)(C)CC(O)CC1(C)C`, the Potency result in test [1], in test [2], in test [3], in [12], in test [4] and in [5] was “inactive” each time. The Potency entry in [6], in [17], in test [13], in [18], in [7] and in test [8] was “inactive” throughout. For the same molecule, the Potency entry in [9], in test [10] and in test [11] was “inactive” each time.

`CCCCCCCCNC`: the Potency result in [1], in test [2], in test [3], in test [12], in test [4] and in test [5] was “inactive” each time. Also, the Potency entry in [6], in [17], in test [19], in test [13], in [7] and in test [8] was “inactive” each time. Besides, the Potency result in test [9], in test [10] and in test [11] was “inactive” throughout.

Regarding `CC/C(=C(\c1ccc(O)cc1)c1ccc(OCCN(C)C)cc1)c1ccccc1`, the Potency in test [1] is 30.7 µM (active); in test [4] it was 20.5 µM (active); in test [6] it was 20.5 µM (active). Besides, the Potency result in test [2], in test [3], in [12], in test [17], in [13] and in test [20] was “inactive” throughout. Also, in test [10], the Potency result is “inactive”.

Regarding `CCCCCCCCCCC=O`, the Potency result in test [1], in test [2], in test [3], in [12], in test [5] and in [6] was “inactive” throughout. For the same molecule, the Potency result in test [17], in test [19], in test [13], in test [18], in [7] and in test [8] was “inactive” each time. The Potency entry in test [9], in [20], in test [10] and in test [11] was “inactive” throughout.

Turning to `[Ca+2]`, the Potency result in test [1], in [2], in [3], in test [12], in [4] and in [5] was “inactive” each time. Further, the Potency result in [6], in test [17], in test [19], in test [13], in [18] and in test [8] was “inactive” throughout. The Potency result in test [9], in [20] and in test [10] was “inactive” each time.

Turning to `CC(=O)c1ccccc1[N+](=O)[O-]`, the Potency entry in [1], in test [2], in test [3], in test [12], in test [4] and in test [5] was “inactive” throughout. For the same molecule, the Potency entry in test [6], in [17], in test [19], in [18], in test [7] and in test [8] was “inactive” in each case. The Potency entry in [9], in test [10] and in [11] was “inactive” throughout.

Source of the values: PubChem BioAssay (Tox21).
